According to PubChem BioAssay (NCATS):
Results filed as inconclusive are left out. Where a call stands in place of a potency, no number is given. Calls of active or inactive are those of the source. Calls follow the shape of the dose curve; as a rule, active = well fitted cell-killing curve with a large enough effect; inconclusive = small, poorly fitted or top-dose-only effect, or effect the other way; inactive = no such curve, though single readings can be large or run the other way. Non-standard residues stand in square brackets, D forms with d. Residues, ends and D or L forms follow the SMILES beside them. Peptide text beside a SMILES is read from it. *: point of attachment. Sta = CC(C)C[C@H](N)[C@@H](O)CC(=O)O; Isovaleryl = CC(C)CC(=O)*

Assay: Quantitative High-Throughput drug screen in 47 multiple myeloma cell lines against the NCATS MIPE library collection: EJM_DSMZ cell viability assay (AID 1918926; also: nearly all actives have a fitted effect of over 30% in size)
Settings: EJM myeloma cell viability, CellTiter-Glo ATP, 48 h; series mostly up to 45.8 µM
Excerpt: PI: Beverly A. Mock Ph.D.
Laboratory of Cancer Biology and Genetics,
Center for Cancer Research, National Cancer Institute,
National Institute of Health, Bethesda, Maryland
Drug resistance and disease progression are common in multiple myeloma (MM) patients, underscoring the need for new therapeutic combinations. […] We hypothesized that effective combinations would reduce MYC expression and enhance p16 activity. […] These preclinical data identify potentially useful drug combinations for evaluation in drug-resistant MM and reveal potential mechanisms of combined drug sensitivity.
Described herein is the primary MIPE qHTS used to cherrypick compounds. Validated compounds were then further tested for potential synergistic activiy.
[1] Peat TJ, Gaikwad SM, Dubois W, Gyabaah-Kessie N, Zhang S, Gorjifard S, Phyo Z, Andres M, Hughitt VK, Simpson RM, Miller MA, Girvin AT, Taylor A, Williams D, D'Antonio N, Zhang Y, Rajagopalan A, Flietner E, Wilson K, Zhang X, Shinn P, Klumpp-Thomas C, McKnight C, Itkin Z, Chen L, Kazandijian D, Zhang J, Michalowski AM, Simmons JK, Keats J, Thomas CJ, Mock BA. Drug combinations identified by high-throughput screening promote cell cycle transition and upregulate Smad pathways in myeloma. Cancer Lett. 2023 Aug 1;568:216284. doi: 10.1016/j.canlet.2023.216284. Epub 2023 Jun 24. PMID: 37356470; PMCID: PMC10408729.
SEQUENCE No. (e.g., 1, 2, 3, etc.); […] (e.g., Cells, Incubation, Reagent, etc.); VALUE and DESCRIPTION.
1; Cells; 5 uL; white, solid bottom 1536-well Greiner assay plate.
2; Compounds; 23 nL; Kalypsis pin tool (Wako USA) equipped with a 1536-well pin head to transfer to the assay plates.
3; Incubation; 48 hours; 37C incubation.
4; Reagent;5uL; CellTiter Glo (Promega).
5; Detector; 425V; Luminescence; Viewlux PerkinElmer.
NOTES (numbers refer to Sequence numbers above)
1. The cell-based screening methods employed in this study were like those previously published. Briefly, the corresponding myeloma cell lines were screened in 1,536-well plates with 500 cells, 5-uL per well for inhibition of cell viability (assessed by measuring ATP levels with CellTiterGlo).
2. NCATS MIPE 4.0 library of approved and investigational drugs were added using the Kalypsis pin tool. Wells treated with DMSO only for 100% viability and media only wells for 0% viability were used as controls.
3. The assay plates were covered and incubated for 48 hours in a 37C, 5% CO2 incubator with controlled humidity.
4. After 48 hours, CellTilter-GloTM luminescent substrate mix (Promega) reagent was added to the assay plate and plates we incubated for 5 min at room temperature.
5. Signal was measured as median relative luminescence units on a ViewLux (PerkinElmer) multiplate reader.
[1] Heske CM, Davis MI, Baumgart JT, Wilson K, Gormally MV, Chen L, Zhang X, Ceribelli M, Duveau DY, Guha R, Ferrer M, Arnaldez FI, Ji J, Tran HL, Zhang Y, Mendoza A, Helman LJ, Thomas CJ. Matrix Screen Identifies Synergistic Combination of PARP Inhibitors and Nicotinamide Phosphoribosyltransferase (NAMPT) Inhibitors in Ewing Sarcoma. Clin Cancer Res. 2017 Dec 1;23(23):7301-7311. doi: 10.1158/1078-0432.CCR-17-1121. Epub 2017 Sep 12. PMID: 28899971; PMCID: PMC6636827.
Potency is read from the fitted curve at half-maximal effect.

Row | SMILES | Potency
1 | Cc1cccc(C#Cc2ccccc2)n1 | inactive
2 | CC1(C)C(=O)N(CCN2CCC(C(=O)c3ccc(F)cc3)CC2)c2ccccc21 | inactive
3 | Cc1cc(Cl)ccc1OCCCC(=O)NO | 0.296 µM (active)
4 | O=C1CCc2ccc(OCCCCN3CCN(c4cccc(Cl)c4Cl)CC3)cc2N1 | inactive
5 | O=c1c(O)c(-c2ccc(O)cc2O)oc2cc(O)cc(O)c12 | inactive
6 | Cc1ncc([N+](=O)[O-])n1CC(C)O (stereo not given) | inactive
7 | Cn1c(NCCN(CCO)CCCc2ccc([N+](=O)[O-])cc2)cc(=O)n(C)c1=O | inactive
8 | Nc1cc(C(Cl)=C(Cl)Cl)c(S(N)(=O)=O)cc1S(N)(=O)=O | inactive
9 | Cc1ccc(Nc2nccc(N(C)c3ccc4c(C)n(C)nc4c3)n2)cc1S(N)(=O)=O | 14.8 µM (active)
10 | O=C(O)c1cn(-c2ccc(F)cc2)c2cc(N3CCNCC3)c(F)cc2c1=O | inactive
11 | O=C(O)c1cc(=O)c2c(OCC(O)COc3cccc4oc(C(=O)O)cc(=O)c34)cccc2o1 | inactive
12 | CC(C)CC(=O)N[C@H](C(=O)N[C@H](C(=O)N[C@@H](CC(C)C)[C@@H](O)CC(=O)N[C@@H](C)C(=O)N[C@@H](CC(C)C)[C@@H](O)CC(=O)O)C(C)C)C(C)C (Isovaleryl-VV[Sta]A[Sta]-OH) | inactive
13 | Cc1cc2cc3c(C)cc(=O)oc3c(C)c2o1 | 5.9 µM (active)
14 | CCC1=C(C)CN(C(=O)NCCc2ccc(S(=O)(=O)NC(=O)NC3CCC(C)CC3)cc2)C1=O (stereo not given) | inactive
15 | CC(C)c1nc(CN(C)C(=O)N[C@H](C(=O)N[C@@H](Cc2ccccc2)C[C@H](O)[C@H](Cc2ccccc2)NC(=O)OCc2cncs2)C(C)C)cs1 | inactive
16 | CC1=C(C(=O)O)N2C(=O)[C@@H](NC(=O)[C@H](N)C3=CCC=CC3)[C@H]2SC1 | inactive
17 | S=c1nc[nH]c2nc[nH]c12 | inactive
18 | COc1cc(C(C)=O)ccc1OCCCN1CCC(c2noc3cc(F)ccc23)CC1 | inactive
19 | CC(C)[N+]1(C)[C@@H]2CC[C@H]1CC(OC(=O)C(CO)c1ccccc1)C2 (stereo not given in full) | inactive
20 | C=CCc1cc(OC)c(O)c(C(=O)NCCO)c1 | inactive

Row | SMILES | Potency
21 | C[C@]12CCC(=O)C=C1CC[C@@H]1[C@H]2[C@@H](O)C[C@@]2(C)[C@H]1CC[C@]2(O)C(=O)CO | inactive
22 | CCOc1cc(CC(=O)N[C@@H](CC(C)C)c2ccccc2N2CCCCC2)ccc1C(=O)O | inactive
23 | COc1ccc(C2(C#N)CCC(C(=O)O)CC2)cc1OC1CCCC1 (stereo not given) | inactive
24 | CN1C(C(=O)Nc2ccccn2)=C(O)c2sccc2S1(=O)=O | inactive
25 | CNC[C@@H](O)[C@@H](O)[C@H](O)[C@H](O)CO | inactive
26 | Cc1c(C(=O)NN2CCCCC2)nn(-c2ccc(Cl)cc2Cl)c1-c1ccc(Cl)cc1 | inactive
27 | Nc1cccc2c1CN(C1CCC(=O)NC1=O)C2=O (stereo not given) | inactive
28 | COCCCOc1ccnc(CS(=O)c2nc3ccccc3[nH]2)c1C (stereo not given) | inactive
29 | O=C(O)CCNC(=O)c1ccc(N=Nc2ccc(O)c(C(=O)O)c2)cc1 | inactive
30 | NC(=NCc1ccccc1)NC(=O)c1nc(Cl)c(N)nc1N | inactive
31 | O=C(NC(Cc1cc(=O)[nH]c2ccccc12)C(=O)O)c1ccc(Cl)cc1 (stereo not given) | 4.69 µM (active)
32 | Nc1nc(N)c(N=O)c(OCC2CCCCC2)n1 | 10.5 µM (active)
33 | Cc1cc(=O)oc2cc(O)ccc12 | inactive
34 | COC(=O)[C@H](Cc1ccccc1)NC(=O)[C@@H](N)CC(=O)O (H-Asp-Phe-OMe) | inactive
35 | N[C@@H](Cc1cc(I)c(Oc2cc(I)c(O)c(I)c2)c(I)c1)C(=O)O | inactive
36 | CCN(CC)CCOc1ccc(Nc2ncc3cc(-c4c(Cl)cccc4Cl)c(=O)n(C)c3n2)cc1 | 2.09 µM (active)
37 | NCCCCNCCCN | 23.5 µM (active)
38 | COc1ccc2cc([C@H](C)C(=O)O)ccc2c1 | inactive
39 | O=C(c1ccccc1)c1ccc2n1CCC2C(=O)O (stereo not given) | 2.35 µM (active)
40 | N=C(N)c1ccc2cc(OC(=O)c3ccc(N=C(N)N)cc3)ccc2c1 | 18.7 µM (active)
